Source: PubChem BioAssay (Johns Hopkins Ion Channel Center)
Hits are enriched below; roughly 2.4% of the tested compounds scored in any of these assays.
TMEM16A act: TMEM16A chloride channel activators or potentiators, primary screen, cell-based, HTS. Anoctamin-1 (Mus musculus), Q8BHY3. HEK293 TMEM16A/YFP-H148Q/I152L, iodide quench fluorescence; stronger effect = lower value. B-score at 10 µM. 340,000 compounds, 0.3% hits;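 active means fluorescence-ratio B-score plate-corrected deviation score at least 3 library SD below zero, with starting fluorescence score within 5 deviations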;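 further: channel opened by trigger with iodide after compound preincubation; score built on the fluorescence ratio of max minus min over baseline; more negative score means more quench and so TMEM16A activation or potentiation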
CHT inh: inhibitors of human choline transporter CHT; High affinity choline transporter 1 (Homo sapiens), Q9GZV3; CHT-expressing cells, membrane potential dye, choline response; stronger effect = lower value; B-score at 10 µM; 310,000 compounds, 0.86% hits; AID 488975, 2010;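 active means B-score over 3 SD under the library average, and starting fluorescence ratio not unusually high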;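 further: choline stimulus applied at its EC90 after an EC20 pre-addition; B-score computed on integrated fluorescence ratio after choline addition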
Target sequence (Q9GZV3 whole entry, looked up): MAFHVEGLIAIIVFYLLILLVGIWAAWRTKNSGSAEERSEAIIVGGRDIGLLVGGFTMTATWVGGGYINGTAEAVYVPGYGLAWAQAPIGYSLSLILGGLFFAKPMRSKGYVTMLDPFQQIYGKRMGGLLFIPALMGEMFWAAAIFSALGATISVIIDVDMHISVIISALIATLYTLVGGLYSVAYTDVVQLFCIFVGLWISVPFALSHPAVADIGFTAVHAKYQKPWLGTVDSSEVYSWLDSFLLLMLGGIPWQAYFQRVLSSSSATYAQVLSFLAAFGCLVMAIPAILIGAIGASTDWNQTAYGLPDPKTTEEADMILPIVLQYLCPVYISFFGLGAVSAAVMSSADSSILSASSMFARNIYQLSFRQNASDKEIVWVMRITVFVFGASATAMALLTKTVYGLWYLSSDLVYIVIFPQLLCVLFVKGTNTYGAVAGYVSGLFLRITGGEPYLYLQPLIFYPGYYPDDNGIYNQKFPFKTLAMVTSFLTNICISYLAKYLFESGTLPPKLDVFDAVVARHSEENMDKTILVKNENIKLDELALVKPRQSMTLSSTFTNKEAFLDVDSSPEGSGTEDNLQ
CHT allo act: CHT positive allosteric modulators, primary screen, cell-based, membrane potential dye, choline EC20. High affinity choline transporter 1 (Homo sapiens), Q9GZV3. B-score at 10 µM. 310,000 compounds, 0.49% hits. AID 488977, 2010. CHT-expressing cells; stronger effect = higher value; LV-AA mutant CHT in HEK293 cells;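 active means initial fluorescence not abnormally high and integrated response B-score, plate-corrected, over 3 SD above library mean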
TMEM16A inh: TMEM16A chloride channel inhibitors, primary screen, cell-based, HTS; 310,000 compounds, 1.2% hits; HEK293 TMEM16A/YFP iodide influx fluorescence, ionomycin; normalized B-score (activity score, 25-100; higher = stronger inhibition) at 10 µM;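 active means ratio plate-corrected score three or more library SD toward inhibition, starting fluorescence score within five deviations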;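 further: score derived from kinetic fluorescence span divided by baseline fluorescence per well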
CHT activ conf: CHT activators, confirmation, cell-based, membrane potential dye, duplicate | CHT-expressing cells, membrane potential dye fluorescence (FDSS); % of choline EC20–EC90 response window; HEK293 expressing CHT LV-AA mutant; choline added at its EC20 | shares compounds with CHT allo act | activation, % at 10 µM | 2,500 compounds, 91% hits | AID 504833, 2011;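 active means primary screen active, with duplicate mean activation above negative control mean plus 3 SD, cut at about 11% in these data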
HEK293 MP dye: membrane potential response in parental HEK293 cells, counter-screen for CHT activator project, cell-based, membrane potential dye | shares compounds with CHT allo act | membrane potential dye fluorescence (FDSS); measured after EC20 choline addition | ratio readout change at 10 µM, hits read low | 2,500 compounds, 62% hits;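 active means duplicate-averaged ratio beyond 3 SD from buffer wells, up or down, though filed actives are nearly all decreases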
Active calls of the source: *; i = inactive; · = no result given.

SMILES	TMEM16A act	CHT inh	CHT allo act	TMEM16A inh	CHT activ conf	HEK293 MP dye
CC[n+]1cc(-c2ccccc2)nc(N2CCOCC2)n1	i	i	i	i	41*	-39*
O=C(CSc1nnc(-c2ccccc2Br)o1)N1CCOCC1	i	i	i	i	·	·
NC(=O)c1ccccc1NC(=S)NC(=O)CCc1ccccc1	i	i	i	i	9	i
CC(C)CC(=O)Nc1ccccc1Oc1ccccc1	i	i	i	i	·	·
CCOC(=O)C1CCN(c2nc(C)nc3c2oc2ccccc23)CC1	i	i	8*	i	1	i
CC(=O)c1cccc(NC(=O)c2cc(S(=O)(=O)N3CCOCC3)cs2)c1	i	i	i	i	·	·
Cc1ccc(S(=O)(=O)NCc2ccc(C(=O)N3CCN(c4ccccc4)CC3)cc2)cc1	i	i	i	i	·	·
COc1ccc(C[C@H]2CN3C(=NC[C@@H]3Cc3ccccc3)N2CCNC(=O)CCC2CCCCC2)cc1	i	i	9.6*	i	20*	i
O=C(CNC1=NCCC1)c1ccc(Cl)cc1	i	i	i	i	30*	-25*
Cc1cccn2c(=O)c3cc(C#N)c(=N)n(CCN4CCOCC4)c3nc12	i	·	·	·	·	·
COc1ccc(-c2nc3cccc(C)n3c2NCc2ccco2)cc1OC	i	i	7.6*	i	36*	-42*
C=CCn1c(SCC(=O)Nc2cccc(S(N)(=O)=O)c2)nnc1C1CCCCC1	i	·	·	·	·	·
CCCC(=O)OC1CC(C)N(C(=O)c2ccccc2)c2ccc(C)cc21 (stereo unspecified)	i	i	i	i	·	·
COc1ccc(NC(=O)CCCCCn2nnc3ccccc3c2=O)cc1	i	i	i	i	·	·
COc1ccc(S(=O)(=O)N2CCCCCC2)cc1C(=O)N1CCN(c2ccccc2O)CC1	i	i	i	i	·	·
CCOC(=O)c1cnc2c(cnn2C)c1NCCCn1ccnc1	i	i	7.2*	i	44*	-81*
CNC(=O)c1ccc(Nc2nnc(C)c3ccccc23)cc1	i	i	i	i	47*	-48*
CC(=O)c1c(C)nc2ccc(C)cc2c1-c1ccccc1	i	i	i	i	·	·
O=C(O)c1ccc(/C=N/NC(=O)c2cc(-c3ccc4c5c(cccc35)CC4)n[nH]2)cc1	i	i	i	i	·	·
COc1cc(OC)c(OC)cc1/C=N/NC(=O)C[n+]1ccccc1	i	i	i	i	51*	-42*
CCc1nc(NCc2ccc3c(c2)OCO3)c2oc3ccccc3c2n1	i	i	i	i	·	·
CCCCn1c(N)c(-c2nc3ccccc3o2)c2c([N+](=O)[O-])nn(C)c(=O)c21	i	i	i	i	·	·
CC1C(=O)C(C)C(c2ccccc2F)NC1c1ccccc1F (stereo unspecified)	i	i	i	i	28*	i
O=C(COc1cc2oc(=O)c3c(c2cc1Cl)CCC3)NCc1ccccn1	i	i	i	i	·	·
O=c1[nH]c2ccc(S(=O)(=O)N3CCN(C4CCCCC4)CC3)cc2[nH]c1=O	i	i	i	i	46*	-42*
SMILES	TMEM16A act	CHT inh	CHT allo act	TMEM16A inh	CHT activ conf	HEK293 MP dye
Cc1ccc(C(C)C)c(OCC(=O)Nc2ccc3c(c2)nc(CCN2CCCCC2)n3C)c1	i	i	i	i	25*	-27*
COc1ccc(-c2cc(C(F)(F)F)nc(SCC(=O)Nc3cc(C)on3)n2)cc1OC	i	i	i	i	·	·
CCOC(=O)C1CCN(S(=O)(=O)c2ccccc2)CC1	i	i	i	i	·	·
COC(=O)c1cc(C(=O)OC)cc(N2C(=O)CC(NNC(=O)c3ccccc3Br)C2=O)c1 (stereo unspecified)	i	i	i	i	·	·
COc1ccc2c(c1)c(C(=O)CN1CCC3(CC1)OCCO3)c(C)n2C	i	i	6.4*	i	15*	-41*
COc1cc(OC)c(OC)cc1/C=N/NC(=O)c1ccc(=O)n(C)c1	i	i	i	i	43*	-29*
COc1ccc(C2/C=C\CN(Cc3ccco3)CC(=O)N2Cc2ccc(F)cc2)cc1 (stereo unspecified)	i	i	i	i	·	·
Cc1cc2c(cc1C)[n+](C)cn2CC(O)COCc1ccccc1 (stereo unspecified)	i	i	i	i	48*	-35*
CCCCCOc1ccc(C(=O)Nc2ccc(S(=O)(=O)Nc3cc(C)on3)cc2)cc1	i	i	i	i	·	·
Cc1c(NC(=S)NC(=O)c2cc3ccccc3o2)cccc1C(=O)O	i	i	i	i	·	·
CCc1cc2c(N3CCN(c4ccccc4)CC3)ncnc2s1	i	i	i	25*	16*	i
CN1CCN(c2nc(-c3cccnc3)nc3ccccc23)CC1	i	i	7.3*	i	42*	-88*
COC(=O)c1nnn(CC(=O)NC(=O)Nc2cccc(Cl)c2C)c1C(=O)OC	i	i	i	i	·	·
Cc1cccnc1NC(=O)/C=C/c1ccc2c(c1)OCO2	i	i	i	i	44*	-40*
Clc1ccc(-c2c[n+](Cc3ccc(Cl)cc3Cl)c3n2CCCCC3)cc1	i	i	28*	i	67*	i
CCc1ccc(OCC(=O)Nc2ccc3c(c2)OCCO3)cc1	i	i	i	i	·	·
COc1cnc(-c2ccccn2)nc1NC(C)C	i	i	7.8*	i	27*	-58*
COc1ccc(CSc2ccc(-c3nc4ccccn4c3NCc3ccccc3)cc2OC)cc1	i	i	8.9*	i	31*	i
CCCCn1c(=O)[nH]c(=O)c2c1ncn2Cc1ccco1	i	i	i	i	·	·
COc1cccc2cc(C(=O)C3=C(O)C(=O)N(CCN4CCOCC4)C3c3ccc(C)o3)oc12 (stereo unspecified)	i	i	i	i	·	·
Cn1c(=O)[nH]c(=O)c2c1nc(SCCN1CCCCC1)n2CCCc1ccccc1	i	i	i	i	53*	-54*
COc1ccc2sc(C)[n+](C)c2c1	i	i	11*	i	39*	-30*
CC1(C)CC2CC(C)(CN2/C=N/c2sc3c(c2C#N)CC(C)(C)NC3(C)C)C1 (stereo unspecified)	i	i	8*	i	35*	i
